Data reported in PubChem BioAssay AID1645882 (National Center for Advancing Translational Sciences (NCATS), 2021).
Values joined by “and” are separate entries in the source; they are usually repeats but may differ in a detail not shown here. Identical values can stand only once. The whole screen tested about 16,000 compounds, of which about 120 (0.75%) were called active. About 4% were inconclusive and are not listed. Calls follow the shape of the dose curve; as a rule, active = well fitted inhibition curve with a large enough effect; inconclusive = small, poorly fitted or top-dose-only effect; inactive = no such curve, though single readings can be large or run the other way. Only a selection was taken, and actives are over-represented in it overall. More than one record can exist for a structure, and the calls need not agree. *1 amine or outer side, *2 acyl side, *3 side chain or, on linkers, in order; H or OH if unused. Where a SMILES comes first, the peptide text is derived from it. Bridges are numbered along the chain shown (N, C = ends). [ ]: non-standard residue; d: D form. The star is where a group is joined. X6 = NC1=N[C@@H](O)C[C@H]([C@H](N[*:1])C(=O)[*:2])N1; ΔAla(3-NHCONH2) = NC(=O)NC=C(N)C(=O)O; β3hOrn = NCCC[C@H](N)CC(=O)*; Dap = NC[C@H](N)C(=O)O

Molecular target: Rap guanine nucleotide exchange factor 3 (Homo sapiens) (UniProt O95398)
Assay: Validation qHTS for antagonist of cAMP-regulated guanine nucleotide exchange factor 3 (EPAC1); also: nearly all actives have a fitted effect of over 75% in size;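 as to activity change, negative = inhibition: plate controls were DMSO for no effect and ATA control for full effect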
Conditions: EPAC1 Rap1B-BODIPY-GDP exchange, fluorescence; series mostly up to 150 µM; activity change, negative = inhibition: at the top concentration
How it was run: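 EPAC1 (100 nM) mixed with 250 nM RAP1B-BODIPY-GDP and 50 uM GDP; compounds in concentration series, 5 min at room temperature. Fluorescence (ex 480/em 540 nm) read every 5 min for 30 min; normalized to ATA control and DMSO.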
Potency is read from the fitted curve at half-maximal effect.

Chain of Rap guanine nucleotide exchange factor 3 (Homo sapiens) (O95398 whole entry, looked up): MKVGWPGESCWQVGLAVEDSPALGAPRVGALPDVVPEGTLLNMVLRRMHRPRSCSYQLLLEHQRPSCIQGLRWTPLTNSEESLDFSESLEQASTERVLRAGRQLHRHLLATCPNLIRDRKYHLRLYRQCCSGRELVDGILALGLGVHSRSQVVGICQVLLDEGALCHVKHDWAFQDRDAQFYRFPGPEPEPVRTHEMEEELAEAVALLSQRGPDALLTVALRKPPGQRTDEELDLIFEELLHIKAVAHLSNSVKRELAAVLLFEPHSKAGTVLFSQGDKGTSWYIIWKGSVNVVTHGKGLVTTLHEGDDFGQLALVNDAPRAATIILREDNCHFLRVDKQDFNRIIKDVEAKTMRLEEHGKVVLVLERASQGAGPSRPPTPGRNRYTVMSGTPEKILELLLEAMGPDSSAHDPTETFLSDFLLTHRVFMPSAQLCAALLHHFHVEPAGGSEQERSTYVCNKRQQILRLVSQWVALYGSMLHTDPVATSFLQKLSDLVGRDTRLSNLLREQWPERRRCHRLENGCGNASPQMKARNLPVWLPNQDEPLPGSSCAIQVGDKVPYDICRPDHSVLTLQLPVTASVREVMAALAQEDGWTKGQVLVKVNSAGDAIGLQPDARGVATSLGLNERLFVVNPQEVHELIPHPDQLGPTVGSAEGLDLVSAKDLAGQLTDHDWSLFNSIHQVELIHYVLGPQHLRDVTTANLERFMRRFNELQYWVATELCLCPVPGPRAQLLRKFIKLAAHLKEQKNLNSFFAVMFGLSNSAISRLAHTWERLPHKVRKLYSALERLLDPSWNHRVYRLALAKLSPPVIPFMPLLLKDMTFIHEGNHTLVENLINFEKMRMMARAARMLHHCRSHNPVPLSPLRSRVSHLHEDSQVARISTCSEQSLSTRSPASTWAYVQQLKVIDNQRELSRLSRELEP

Compound	activity change, negative = inhibition	Potency
CCC(=O)c1c(O)cc(O)cc1O	18.2% (inactive)	
N#C/C(=C\c1ccc(O)c(O)c1)C(=O)NCc1ccccc1		inactive
COc1ccccc1C1CN(CCNC(=O)c2cscn2)Cc2ccccc2O1 (stereo not drawn)	-26.1% (inactive)	
COc1ccc2c3c1O[C@H]1C[C@H](O)C=C[C@@]31CCN(C)C2	-4.36% (inactive)	
COC(=O)C[C@](O)(CCCC(C)(C)O)C(=O)O[C@@H]1C(OC)=CC23CCCN2CCc2cc4c(cc2[C@H]13)OCO4 (stereo partly drawn)	23.6% (inactive)	
CCCC(=O)c1cc(O)c(O)cc1O		63.1 µM (active)
Cc1ccc(C(=O)N(Cc2cc3cc4c(cc3nc2N2CCOCC2)CCC4)CC2CCCO2)cc1 (stereo not drawn)	-21% (inactive)	
Cc1ccc(C(=O)Nc2cccc(-c3nc(CNC(=O)c4ccc(F)cc4Cl)c(C)o3)c2)s1	-17.1% (inactive)	
CO[C@@H]1[C@@H](O[C@@H]2O[C@H](C)[C@@H](O[C@H]3C[C@@](C)(O)[C@@H](O)[C@H](C)O3)[C@H](N(C)C)[C@H]2O)[C@@H](CC=O)C[C@@H](C)[C@@H](O[C@@H]2CC[C@H](N(C)C)[C@@H](C)O2)/C=C/C=C/C[C@@H](C)OC(=O)C[C@H]1OC(C)=O	52.5% (inactive)	
OCCN1CCN(CCCN2c3ccccc3Sc3ccc(Cl)cc32)CC1		inactive
Nc1ccc(/C=C/c2ccc(N)cc2S(=O)(=O)O)c(S(=O)(=O)O)c1	-25.9% (inactive)	
Cc1cnc(-n2ncc(C(=O)NCCN3CCOCC3)c2C2CC2)nc1-c1cccs1	5.26% (inactive)	
CN1CCN(CCCN2c3ccccc3Sc3ccccc32)CC1	26.3% (inactive)	
C[C@@H]1[C@H](c2ccccc2)OCCS(=O)(=O)N1Cc1ccccc1Br	-15.5% (inactive)	
CC1(COc2ccc(C[C@H]3SC(=O)NC3=O)cc2)CCCCC1		89.1 µM (active)
COCCn1c(=O)c(-c2cc(F)cc(F)c2)nc2cnc(Oc3ccc(OC)cc3)nc21	7.13% (inactive)	
CCOC(=O)/C=C/c1ccc2c(c1)S(=O)(=O)N(C1CCCC1)[C@H]2CC(=O)OCC		inactive
COc1cc(C(=O)NS(=O)(=O)c2ccccc2C)ccc1Cc1cn(C)c2ccc(NC(=O)OC3CCCC3)cc12		89.1 µM (active)
COc1ccc(-n2c(=O)c(-c3ccc(F)cc3)nc3cnc(N4CCNCC4)nc32)cc1	10.7% (inactive)	
Cc1cccc(CN2CCc3nnc(C(C)NC(=O)C4CCOCC4)n3CC2)c1 (stereo not drawn)	12% (inactive)	
Oc1cc(O)c2c(c1)OC(c1cc(O)c(O)c(O)c1)C(O)C2 (stereo not drawn)	-8.05% (inactive)	
C#CCN(Cc1nc(N2CCOCC2)c2ccc(Cl)cc2n1)Cc1ccco1	18.9% (inactive)	
O=C(c1cccnc1)C1CCCN(Cc2ccc3c(c2)CN(C(=O)c2cccc(Cl)c2)CCO3)C1 (stereo not drawn)	15.7% (inactive)	
CCN1CCCC1CNC(=O)c1cnn(-c2ncc3c(n2)-c2ccc(OC)cc2CC3)c1C1CC1 (stereo not drawn)	12.9% (inactive)	
CC(=O)N[C@@H](Cc1c[nH]c2ccccc12)C(=O)O	5.4% (inactive)	
CCCCCCCCCCCCCCCCSCC(COC)COP(=O)([O-])OCC[N+](C)(C)C (stereo not drawn)	5.55% (inactive)	
Cc1ccc(C(=O)NCCc2nnc3n2CCN(Cc2cc(C)cc(C)c2)CC3)cc1	-5.23% (inactive)	

Compound	activity change, negative = inhibition	Potency
Cc1cc(-c2ccnc(-n3ncc(C(=O)NCCc4cccnc4)c3C)n2)c(C)s1	6.29% (inactive)	
Oc1c(Cl)cc(Cl)cc1Sc1cc(Cl)cc(Cl)c1O		79.4 µM (active)
Cn1cccc1C(=O)N1CCC[C@@]2(CCN(c3cccc(-c4ccccc4)c3)C2)C1	1.7% (inactive)	
C=C1c2c(Cl)ccc(O)c2C(O)=C2C(=O)[C@]3(O)C(O)=C(C(N)=O)C(=O)C(N(C)C)C3C(O)C12 (stereo partly drawn)	-0.56% (inactive)	
CCCc1nc(C(C)(C)O)c(C(=O)OCc2oc(=O)oc2C)n1Cc1ccc(-c2ccccc2-c2nn[nH]n2)cc1	20.8% (inactive)	
COc1ccc(CNc2nc(-c3ccccc3OC)nc3ccccc23)c(OC)c1	-2.83% (inactive)	
CCCCCCCC/C=C\C/C=C\C/C=C\CCCC(=O)O	9.96% [at 15.3 µM] (inactive)	
CCCCCCCCCCCCC(C(=O)O)C(C)C(=O)O (stereo not drawn)	1.9% (inactive)	
CCCCCCCCCCCCCC[N+](C)(C)C	19.7% (inactive)	
O=C(Nc1cccc(C(=O)Nc2ccc(S(=O)(=O)O)c3cc(S(=O)(=O)O)cc(S(=O)(=O)O)c23)c1)Nc1cccc(C(=O)Nc2ccc(S(=O)(=O)O)c3cc(S(=O)(=O)O)cc(S(=O)(=O)O)c23)c1		25.1 µM (active)
Oc1c(Cl)cc(Cl)c2cccnc12	7.71% (inactive)	
O=c1c(-c2ccccc2)nc2cnc(Oc3cccc(Cl)c3)nc2n1C[C@H]1CCCO1	12.9% (inactive)	
CN1CCN(CCCN2c3ccccc3Sc3ccc(Cl)cc32)CC1		inactive and 112 µM (active)
CC#CCC(C)[C@H](O)/C=C/[C@@H]1[C@H]2c3cccc(CCCC(=O)O)c3O[C@H]2C[C@H]1O (stereo partly drawn)	7.01% (inactive)	
O=C(OC1Cc2c(O)cc(O)cc2OC1c1cc(O)c(O)c(O)c1-c1c(C2Oc3cc(O)cc(O)c3CC2OC(=O)c2cc(O)c(O)c(O)c2)cc(O)c(O)c1O)c1cc(O)c(O)c(O)c1 (stereo not drawn)		63.1 µM (active)
NCCC[C@H](N)CC(=O)N[C@H]1CNC(=O)[C@H]([C@H]2C[C@H](O)N=C(N)N2)NC(=O)C(=CNC(N)=O)NC(=O)[C@H](CO)NC(=O)[C@H](CO)NC1=O (β3hOrn-[Dap]SS[ΔAla(3-NHCONH2)][X6]; lactam 1-C)	23.2% [at 39.6 µM] (inactive)	
O=C1CCC(=O)N1CO	7.5% (inactive)	
O=C1c2c(O)cccc2[C@H]([C@@H]2O[C@H](CO)[C@@H](O)[C@H](O)[C@H]2O)c2cc(CO)cc(O)c21	4.72% (inactive)	
CC(C)c1ccc2c(c1)CC[C@@H]1[C@@](C)(CN)CCC[C@]21C	10.5% (inactive)	
O=C(c1n[nH]c2c1CCCC2)N1CCOc2ccc(C(O)C3CCCCC3)cc2C1 (stereo not drawn)	1.38% (inactive)	
Cc1cccc(CNc2ccnc(-c3ccccc3Cl)n2)c1	-8.78% (inactive)	
CCCCCCCCCCCCCCCC[N+](C)(C)Cc1ccccc1		112 µM (active)
Oc1ccc(Cl)cc1Sc1cc(Cl)ccc1O	-15.1% (inactive)	
CCC1C(=O)NCCN1Cc1ccc2c(c1)CN(Cc1cc(OC)ccc1OC)CCO2 (stereo not drawn)	27.6% (inactive)	
COc1ccc(C(=O)CC(=O)c2ccc(C(C)(C)C)cc2)cc1		79.4 µM (active)
N#C/C(=C\c1ccc(O)c(O)c1)C(=O)Nc1ccccc1		79.4 µM (active) and inactive
